We go through 35 compounds from PMC5540273 (PLoS ONE, 2017).
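Note: KINOMEscan kinase panel screen.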

This assay deals with PKN1. The note with it: concentration: 1 μM, replicates: in singlicate; n = 1.
In the case of `Clc1cc(Nc2ncnc3cc[nH]c23)ccc1OCc1ccccn1`, the “%Inh” value turned out to be 23%.

With `COc1cc2ncnc(Nc3ccc(OCc4ccccc4Br)c(Cl)c3)c2cc1OC.Cl` [GI261590], the “%Inh” value turned out to be 100%.

For the compound `CCCc1ccc(S(=O)(=O)NC2CCN(c3ccnc(Nc4ccc(OC)cc4)n3)C2)cc1` (centres unmarked) [GSK1379737], the “%Inh” value came to 0%.

On to `C[C@H]1CC[C@@H](C(=O)Nc2ccccc2)CN1c1cc(-c2ccc3c(N)n[nH]c3c2)nc(N)n1` [GSK2283293], for which the “%Inh” value is 0%.

With `Fc1ccc(Nc2nccc(-c3c(-c4ccc(Cl)cc4)nn4ncccc34)n2)cc1F` [GW829058], the “%Inh” value was found to be 4%.

Consider `COc1ccc(-c2oc3ncnc(N)c3c2-c2ccc(OC)cc2)cc1` [SB-589132], for which the “%Inh” value was found to be 0%.

Take `Nc1nc(-c2ccc3c(N)n[nH]c3c2)cc(N2CCC[C@@H](C(=O)Nc3ccccc3)C2)n1.O=C(O)C(F)(F)F.O=C(O)C(F)(F)F` [GSK2288359]: the “%Inh” value came out at 17%.

For the compound `CS(=O)(=O)CCNCc1ccc(-c2ccc3ncnc(Nc4ccc(OCc5ccccc5)c(Cl)c4)c3c2)o1.Cl` [GW574783], the “%Inh” value amounted to 12%.

As for `CNc1nccc(-c2c(-c3ccc(F)cc3)ncn2C2CCN(C)CC2)n1` [SB-222903], the “%Inh” value is on record as 0%.

With `Cl.O=S(=O)(c1cccc(F)c1)c1ccc(Nc2ncnc3cc(Br)sc23)cc1Cl` [GSK306886], the “%Inh” value stood at 19%.

For the compound `Cl.c1ccc(Cn2ccc3cc(Nc4ncnc5ccccc45)ccc32)cc1` [GW275568], the “%Inh” value was 26%.

`FC(F)(F)c1ccc(-c2cc(-c3c[nH]nc3-c3ccccn3)ccn2)cc1` [GW599550]: the “%Inh” value is listed as 0%.

`CC(C)(C)c1ccc(-n2cnc3c(N)ncnc32)cc1` [SKF-97263]: the “%Inh” value is 39%.

As for `Nc1nccc2scc(-c3ccc4c(c3)CCN4C(=O)Cc3cc(F)ccc3F)c12` [GSK2587663], the “%Inh” value was 0%.

`NC(=O)c1sc(-n2cnc3ccccc32)cc1OCc1ccccc1F` [GSK1024306]: the “%Inh” value is recorded as 60%.

In the case of `O=C(NCCCN1CCCC1=O)c1cnc(NCc2cc(Cl)ccc2Cl)nc1NC1CCNCC1`, the “%Inh” value is reported as 20%.

As to `CN1CCC(n2cnc(-c3ccc(F)cc3)c2-c2ccnc(NC3CCNCC3)n2)CC1` [SB-229482], the “%Inh” value turned out to be 0%.

As for `O=C(Nc1n[nH]c2nc(-c3ccco3)c(Br)cc12)c1ccc(CN2CCCC2)cc1.O=C(O)[C@H](O)[C@@H](O)C(=O)O` [SB-742352], the “%Inh” value is given as 0%.

Take `FC(F)(F)c1ccc(-c2nn3ncccc3c2-c2ccnc(Nc3cccc(C(F)(F)F)c3)n2)cc1` [GW828205]: the “%Inh” value was determined as 0%.

As for `COc1ccc(NC(=O)Nc2ccc(C)c(-c3ccc(C(=O)Nc4ccncc4)cc3)c2)cc1` [GSK1398475], the “%Inh” value came out at 0%.

Consider `Cl.Fc1ccccc1COc1ccc(Nc2ncnc3ccc(-c4nnc(C(F)(F)F)o4)cc23)cc1Cl` [GW424170], for which the “%Inh” value stood at 0%.

Turning to `CCC(CC)(CC)n1cnc2c(N)ncnc21` [SKF-97620], the “%Inh” value is recorded as 0%.

For `Cn1ccc2ncnc(Oc3ccc(NC(=O)Nc4cccnc4)c(Cl)c3)c21`, the “%Inh” value is 0%.

Consider `Cl.c1ccc(Cn2ncc3cc(Nc4ncnc5ccccc45)ccc32)cc1` [GW273749], for which the “%Inh” value turned out to be 13%.

Consider `Cc1ccc(O)cc1Nc1cc(C(F)(F)F)nc2ccc(-c3ccncc3)cc12` [GW630823], for which the “%Inh” value worked out at 0%.

For `Cn1ccc2ncnc(Nc3ccc(Oc4cccc(Cl)c4)c(Cl)c3)c21`, the “%Inh” value was found to be 0%.

For the compound `Clc1ccc(-c2cc(-c3c[nH]nc3-c3ccccn3)ccn2)cc1` [GW681251], the “%Inh” value came to 0%.

With `COC(=O)c1cccc(NC(=O)NCCNc2ccnc(Nc3ccc(F)cc3)n2)c1` [GSK1379883], the “%Inh” value was found to be 3%.

In the case of `C[C@@H]1CCN(C(=O)CO)C[C@@H]1N(C)c1ncnc2[nH]ccc12`, the “%Inh” value was 20%.

On to `COc1ccc(NC(=O)c2ccc(-c3cc(-c4nnc(C)o4)ccc3C)cc2)cc1` [GW595885], for which the “%Inh” value was 0%.

For the compound `CC(C)N1CCC(n2cnc(-c3ccc(F)cc3)c2-c2ccnc(N)n2)CC1` [SB-223132], the “%Inh” value is 0%.

Turning to `Oc1ccc2ncnc(Nc3ccc(OCc4ccccc4)cc3)c2c1` [GI262866], the “%Inh” value is recorded as 1%.

For `CC(=O)Nc1n[nH]c2ncc(-c3ccccc3)cc12` [SB-548492], the “%Inh” value is 0%.

As for `CCc1nc(-c2cccc(C)c2)c(-c2ccnc(NC(=O)c3ccccc3)c2)s1`, the “%Inh” value was determined as 13%.

On to `OCCOCCn1ccc2ncnc(Nc3ccc(Oc4cccc(Cl)c4)c(Cl)c3)c21`, for which the “%Inh” value is given as 13%.
